Some test systems named below: DU-145 prostate; K-562 leukemia; MALME-3M melanoma; MDA-MB-231 breast; SF-268 CNS; SF-539 CNS; M14 melanoma; HCT-15 colon; HT29 colon; SNB-75 CNS; SNB-19 CNS; PC-3 prostate; SK-MEL-5 melanoma; UACC-62 melanoma; LOX IMVI melanoma; SK-MEL-28 melanoma; RXF 393 renal; SF-295 CNS; UACC-257 melanoma; U251 CNS.
Common to all, as to assay: NCI-60 one-dose screen, 48 h (100 = growth as untreated, 0 = no growth, -100 = all killed)
Holding throughout (conditions): 10 µM unless noted

Each structure is given as a SMILES string. About 83,000 compounds went through this panel and 20% of them were active in at least one assay; those are over-represented in the sample as a whole.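 Assay: single dose, 48 h. Readout: percent growth (0 = no net growth; negative = cell death). Active: <10.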 A number with no mark means an inactive call. Activity calls are given as the source filed them.

For the compound `Cc1ccc(S(=O)(=O)N2C/C(=C\c3cc(F)cc(F)c3)C(=O)/C(=C/c3cc(F)cc(F)c3)C2)cc1`, the growth in the assay on DU-145 prostate was -61.3% (active); in the assay on K-562 leukemia it was 2.14% (active); in the assay with MALME-3M melanoma, -62.9% (active); in the assay on MDA-MB-231 breast, -29.7% (active); with SF-268 CNS, -40.6% (active); with SF-539 CNS, -39.6% (active). Also, the growth in the assay with M14 melanoma was -50.1% (active); in the assay with HCT-15 colon, -31.6% (active); with HT29 colon, -48.7% (active); in the assay on SNB-75 CNS it was -41.6% (active); with SNB-19 CNS, -61.7% (active); in the assay on PC-3 prostate it was -60.3% (active). Further, the growth in the assay on SK-MEL-5 melanoma was -59.6% (active); in the assay with UACC-62 melanoma, -91.1% (active); with LOX IMVI melanoma, -94.5% (active); in the assay on SK-MEL-28 melanoma it was -80.1% (active).
For `O=c1nc(NO)[nH]c(=O)n1Cc1ccccc1`, the growth was 115% in the assay on DU-145 prostate; 108% in the assay on K-562 leukemia; 100% in the assay with MALME-3M melanoma; 123% in the assay on MDA-MB-231 breast; 94.8% with RXF 393 renal; 106% with SF-268 CNS. Also, the growth with SF-295 CNS is 93.7%; with SF-539 CNS, 98.7%; in the assay on M14 melanoma it was 106%; in the assay on HCT-15 colon it was 101%; with HT29 colon, 103%; in the assay on SNB-75 CNS, 92.8%. The growth in the assay with PC-3 prostate is 98.1%; with UACC-62 melanoma, 105%; with LOX IMVI melanoma, 103%; with SK-MEL-28 melanoma, 107%.
In the case of `FC(F)(F)c1cc(CNc2ncc(Br)c(Cl)n2)cc(C(F)(F)F)c1`, the growth with DU-145 prostate is 107%; with K-562 leukemia it was 89.1%; with MALME-3M melanoma, 75.8%; in the assay with MDA-MB-231 breast, 121%; in the assay with RXF 393 renal it was 86%; with SF-268 CNS it was 102%. In addition, the growth is 97% with SF-539 CNS; 96.4% with UACC-257 melanoma; 98.1% with M14 melanoma; 97.7% in the assay on HCT-15 colon; 106% in the assay with HT29 colon; 95.4% in the assay with SNB-75 CNS. Moreover, the growth was 112% in the assay with SNB-19 CNS; 92.2% in the assay on PC-3 prostate; 97.3% in the assay on SK-MEL-5 melanoma; 103% in the assay on UACC-62 melanoma; 90.5% with LOX IMVI melanoma; 102% in the assay on SK-MEL-28 melanoma.
On to `CN1CCc2c(c3ccccc3c3ccccc23)C1`, for which the growth in the assay with DU-145 prostate is 45.7%; in the assay with K-562 leukemia it was 27.1%; in the assay with MALME-3M melanoma, 53.4%; in the assay on MDA-MB-231 breast, 59.6%; in the assay on SF-268 CNS, 39.1%; in the assay with SF-295 CNS it was 45.1%. For the same compound, the growth in the assay with SF-539 CNS is 50.8%; with UACC-257 melanoma, 37.6%; with M14 melanoma it was 56.2%; with HCT-15 colon, 31.3%; with HT29 colon it was 37.7%; in the assay with SNB-75 CNS, 66.1%. In addition, the growth was 66.2% with SNB-19 CNS, 64% in the assay with PC-3 prostate, 61.3% in the assay with UACC-62 melanoma and 87.4% in the assay with SK-MEL-28 melanoma.
Consider `CN1CCN(c2nc(-c3ccncc3)nc3sc4c(c23)CCCCCC4)CC1`, for which the growth in the assay with DU-145 prostate is 91%; in the assay with K-562 leukemia, 35.5%; in the assay with MALME-3M melanoma it was 76.8%; in the assay on MDA-MB-231 breast, 49.2%; with SF-268 CNS, 61.2%; with SF-295 CNS, 57.2%. Besides, the growth in the assay with SF-539 CNS is 54.4%; in the assay on M14 melanoma it was 105%; in the assay with HCT-15 colon it was 76.5%; in the assay on HT29 colon, 24.3%; in the assay with SNB-75 CNS it was 14.5%; in the assay on U251 CNS, 63.5%. In addition, the growth was 61.9% in the assay with PC-3 prostate, 86.6% in the assay with UACC-62 melanoma, 64.9% in the assay on LOX IMVI melanoma and 83.5% in the assay on SK-MEL-28 melanoma.
On to `CC1=CN2C(=NC3=C(CCCC/C3=C\c3ccccc3)C2c2ccccc2)S1` (centres undefined), for which the growth was 108% in the assay on DU-145 prostate; 98.2% in the assay on K-562 leukemia; 89% in the assay on MALME-3M melanoma; 103% in the assay with MDA-MB-231 breast; 96.9% with SF-268 CNS; 79.1% in the assay with SF-295 CNS. Besides, the growth with SF-539 CNS is 92.3%; in the assay with M14 melanoma it was 107%; in the assay with HCT-15 colon, 94.8%; with HT29 colon, 91.7%; in the assay with SNB-75 CNS it was 82.5%; with PC-3 prostate it was 99.2%. In addition, the growth in the assay with UACC-62 melanoma was 83.8%; in the assay with LOX IMVI melanoma, 97.5%; in the assay with SK-MEL-28 melanoma, 107%.
As for `O=C(NCc1ccco1)C1CCN(S(=O)(=O)c2ccc(Cl)cc2)CC1`, the growth in the assay on DU-145 prostate was -18.5% (active); in the assay with K-562 leukemia it was 13.9%; in the assay on MALME-3M melanoma, 54.6%; in the assay with MDA-MB-231 breast it was 68.9%; in the assay on RXF 393 renal, 85.1%; in the assay on SF-268 CNS it was 37.1%. Further, the growth with SF-539 CNS was 80.9%; in the assay on UACC-257 melanoma, 86.5%; in the assay on M14 melanoma, 72.4%; in the assay with HCT-15 colon, 70.6%; in the assay on HT29 colon, 83.2%; with SNB-75 CNS, 72.2%. For the same compound, the growth was 84.3% in the assay with SNB-19 CNS; 83% in the assay on U251 CNS; -43.6% (active) in the assay with PC-3 prostate; 75.7% with SK-MEL-5 melanoma; 69.8% in the assay with UACC-62 melanoma; 77.1% in the assay on LOX IMVI melanoma. Moreover, the growth in the assay on SK-MEL-28 melanoma is 85.5%.
For `NC(=S)N/N=C1\c2ccccc2-c2c(F)c(F)c(F)c(F)c21`, the growth in the assay with DU-145 prostate is 81.7%; in the assay with K-562 leukemia, 9.46% (active); in the assay on MALME-3M melanoma it was 73.6%; with RXF 393 renal it was 123%; in the assay with SF-268 CNS, 85.3%; in the assay with SF-295 CNS, 99.5%. Besides, the growth is 96.1% with SF-539 CNS; 23.1% with UACC-257 melanoma; 70.2% in the assay with M14 melanoma; 62.8% with HCT-15 colon; 52.8% with HT29 colon; 95.7% with SNB-75 CNS. The growth with SNB-19 CNS was 89%; in the assay on U251 CNS, 63.9%; in the assay with PC-3 prostate, 80.3%; in the assay on SK-MEL-5 melanoma, 102%; in the assay with UACC-62 melanoma it was 93.4%; with LOX IMVI melanoma, 86.6%. In the assay on SK-MEL-28 melanoma, the growth is 113%.
For the compound `Clc1ccc2c(N3CCN(c4ccnc(NC5CCCCC5)n4)CC3)ccnc2c1`, the growth in the assay with DU-145 prostate is 62.4%; in the assay on K-562 leukemia, 7.08% (active); in the assay with RXF 393 renal, 57.6%; with SF-268 CNS it was 71.6%; in the assay with SF-295 CNS, 39.3%; in the assay on SF-539 CNS, 53.5%. In addition, the growth was 0.862% (active) in the assay on UACC-257 melanoma; -43.7% (active) with M14 melanoma; 2.81% (active) in the assay with HCT-15 colon; 3.22% (active) in the assay on HT29 colon; 65.6% with SNB-75 CNS; 40.4% in the assay with U251 CNS. Moreover, the growth with PC-3 prostate was 36.7%; with SK-MEL-28 melanoma it was 36.8%.
